# High-throughput results as filed in PubChem BioAssay.
# Most compounds without a hit are left out; they make up all but 8.5% or so of the library.
# KDM4E inh = blocks human JMJD2E demethylase activity | B2RXH2 | JMJD2E catalytic domain, FDH-coupled NADH fluorescence (FDH is formaldehyde dehydrogenase) | Potency, µM (highest dose often 57.1 µM), inactives show at the top dose activity change, negative = inhibition, hits mostly inhibitors | 1.6% of 230,000 active | AID 2147; active = well fitted inhibition curve with a large enough effect, not every such curve was filed as active; inconclusive = small, poorly fitted or top-dose-only effect, or another doubt; inactive = no such curve, though single readings can be large or run the other way;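 also: potency is read from the fitted curve at half-maximal effect; 0% = wells with enzyme and -100% = buffer wells without enzyme; nearly all actives have a fitted effect of over 50% in size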
# Coupling enz = inhibits coupling enzyme system, counter-screen for aldolase hits | 0.67% of 290,000 active | AID 2472 | activity change, negative = inhibition, % at 58.2 µM, hits read low | coupling enzyme system counterscreen, AmpLite Red fluorescence; in the data active = activity change below about -30%
#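 Final compound at 57.5 uM, incubated 10 min at RT with coupling enzyme reagent (glyceraldehyde-3-phosphate), then 20 min with substrate and AmpLite Red detection. Fluorescence read at 525/598 nm; tests interference with the coupling assay, not aldolase inhibition.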
# GoLoco inh red = RGS12 GoLoco-Gai1 interaction inhibition. Gai1:RGS12 GoLoco peptide FP, rhodamine, 10 min. Potency, µM (highest dose often 61.6 µM), for the others: at the top dose activity, negative = inhibition, usual class: inhibitors. 0.44% of 230,000 active; active = well fitted inhibition curve with a large enough effect, not every such curve was filed as active; inactive = no such curve, though single readings can be large or run the other way; also: potency is read from the fitted curve at half-maximal effect; nearly all actives have a fitted effect of over 30% in size
# Target sequence (P63096 whole entry, looked up): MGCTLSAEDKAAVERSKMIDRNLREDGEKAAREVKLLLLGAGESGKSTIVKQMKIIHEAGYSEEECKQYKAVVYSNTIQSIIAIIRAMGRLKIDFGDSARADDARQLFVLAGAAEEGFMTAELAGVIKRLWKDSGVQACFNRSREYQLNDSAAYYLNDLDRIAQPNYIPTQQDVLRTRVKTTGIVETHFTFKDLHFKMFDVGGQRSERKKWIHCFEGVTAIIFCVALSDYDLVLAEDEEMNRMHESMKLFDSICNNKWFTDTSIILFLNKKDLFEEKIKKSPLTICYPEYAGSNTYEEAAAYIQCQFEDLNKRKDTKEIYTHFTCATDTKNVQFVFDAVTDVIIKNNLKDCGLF
# Sfp inh = Sfp phosphopantetheinyl transferase inhibition | Biochemical Sfp PPTase activity, qHTS | 3.5% of 310,000 active | Q9F4F7 | Potency, µM, inactives show largest response in the series, negative = inhibition, hits mostly inhibitors;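 also: the enzyme is Sfp with the accession as filed and its product quenches rhodamine fluorescence; potency is read from the fitted curve at half-maximal effect; 0% = enzyme reaction without inhibitor and -100% = no enzyme wells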
#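 Fluorescence-quenching assay: 15 nM Sfp-PPTase preincubated 15 min at room temperature with compound, then 5 uM rhodamine-CoA and 12.5 uM BHQ-2-labelled YbbR peptide added. Fluorescence (ex 525/em 598 nm) read at start and after 30 min; difference gives rate.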
# ALDH1A1 block = ALDH1A1 (human) enzyme inhibition; P00352; Purified ALDH1A1, NADH fluorescence, propionaldehyde substrate; Potency, µM (top dose mostly 75.3 µM), for inactives: top-dose activity, negative = inhibition, most hits filed as inhibitors; 7.3% of 220,000 active; AID 1030; active = well fitted inhibition curve with a large enough effect, not every such curve was filed as active; inconclusive = small, poorly fitted or top-dose-only effect, or another doubt; inactive = no such curve, though single readings can be large or run the other way;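 also: potency is read from the fitted curve at half-maximal effect; plate controls were no enzyme wells and a reference inhibitor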
# NPSR antagonist = antagonists of human neuropeptide S receptor cAMP signaling; AID 1461; Potency, µM (doses to about 38.3 µM), inactives show at the highest dose activity change, negative = inhibition, actives largely listed as inhibitors; 1% of 220,000 active; CHO-NPSR cells, cAMP TR-FRET, antagonist mode; Q6W5P4; also: potency is read from the fitted curve at half-maximal effect; nearly all actives have a fitted effect of over 50% in size
# Target sequence (Q6W5P4 whole entry, looked up): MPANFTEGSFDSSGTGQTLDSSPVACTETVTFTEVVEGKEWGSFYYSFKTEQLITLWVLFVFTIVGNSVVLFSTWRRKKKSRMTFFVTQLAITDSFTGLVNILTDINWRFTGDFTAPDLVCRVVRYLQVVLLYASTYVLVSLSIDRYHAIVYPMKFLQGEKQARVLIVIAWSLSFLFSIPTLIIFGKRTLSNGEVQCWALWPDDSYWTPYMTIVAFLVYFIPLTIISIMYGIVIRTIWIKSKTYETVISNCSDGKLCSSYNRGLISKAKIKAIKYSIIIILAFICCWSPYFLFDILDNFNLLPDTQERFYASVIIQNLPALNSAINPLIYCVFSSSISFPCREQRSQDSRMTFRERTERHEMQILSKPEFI
# Numbers without * were called inactive; ? = inconclusive; . = no result given; ! = not active in a repeat; [ ] = another dose, or the depositor's remark. Unless noted, calls follow the shape of the dose curve; as a rule, active = well fitted curve in the direction sought with a large enough effect; inconclusive = small, poorly fitted or top-dose-only effect, or another doubt; inactive = no such curve, though single readings can be large; an effect the other way counts as inactive or inconclusive. Unless noted, % is scaled to controls: 0 for no effect and ±100 for the full control effect.
SMILES,KDM4E inh,Coupling enz,GoLoco inh red,Sfp inh,ALDH1A1 block,NPSR antagonist
CN(C)Cc1ccccc1-c1nc(N(C)C)c2ccccc2n1,.,-2.5,5.3%,10.0%,28.1%,.
C/C(=N\Nc1nnc(C)c(=O)[nH]1)C(=O)O,-2.6%,-51.3*,-10.3%,-15.4%,-4.5%,-3.1%[46.1 µM]
COC(=O)C(CC(C)C)NS(=O)(=O)c1ccccc1Br (configuration not stated),.,-4.4,.,1.5%,.,.
Cc1nc(NCc2ccco2)c2c(C)c(C)sc2n1,?,1.4,-6.8%,-28.1%,?,-8.7%[46.1 µM]
O=C1/C(=N/n2cnnc2)c2ccccc2N1Cc1ccccc1,8.5%,0.0,1.7%,44.7µM*,0.0891µM*,?
O=C1c2ccccc2C(=O)N1CCCOc1ccccc1,-3.6%,0.2,9.3%,9.3%,0.7%,-19.0%[46.1 µM]
O=C(CCN1C(=O)c2ccc([N+](=O)[O-])cc2C1=O)Nc1ccccc1C(=O)O,?,1.6,-10.0%,-12.7%,.,11.8%
O=C(Nc1ccc(N2CCCC2)c(S(=O)(=O)Nc2cccc(C(F)(F)F)c2)c1)c1cccs1,?,-5.1,55.9%,6.9%,4.1%,-57.8%
Cc1noc(C)c1-c1nc(N(C)C)c2ccccc2n1,.,0.6,0.1%,-23.3%,?,.
COc1ccc(C2=NN(c3nc(-c4ccccc4)c(CC(=O)O)s3)C(c3ccco3)C2)cc1 (configuration not stated),?,-4.5,102.2%,14.1µM*,?,-45.7%
COc1ccc(-c2cc3nc(C)c(CCC(=O)N4CCN(c5ccccn5)CC4)c(C)n3n2)c(OC)c1,12.6µM*,1.9,-2.0%,11.1%,196.3%,-3.6%
COC(=O)c1cn[nH]c1NC(=S)Nc1ccc(C)cc1Cl,6.6%,-0.5,-7.5%,-13.2%,7.94µM*,-24.5%[46.1 µM]
Cc1cc(Br)ccc1OCCCCN1CCC(C)CC1,?,-0.3,2.9%,-7.6%,5.3%,3.8%
CCN1C(=O)c2cccc3c(NC(=O)c4ccc(S(=O)(=O)N(C)C)cc4)ccc1c23,-3.6%,-23.5,-3.5%,-8.6%,2.82µM*,-28.2%[46.1 µM]
O=C1c2ccccc2C(Nc2ccc(S(=O)(=O)N3CCCCC3)cc2)N1c1ccccn1 (configuration not stated),-11.7%,-3.5,14.0%,19.1%,5.01µM*,-9.1%[46.1 µM]
CC(=O)c1cn(CCOc2ccc(F)cc2)c2ccccc12,.,2.2,.,11.7%,.,.
Cc1ccccc1CSCC(=O)NC(=O)NCc1ccco1,-2.0%,3.7,101.5%,7.7%,25.1µM*,-21.6%[46.1 µM]
Cn1c(CC(=O)Nc2ccccc2F)nnc1SCC(=O)Nc1ccccc1Br,.,-2.2,.,8.4%,.,.
COc1ccc(C2C3C=CCCC3(C)C(=O)N2Cc2ccccc2)cc1Cl (configuration not stated),.,5.0,.,?,.,.
CCS(=O)(=O)c1ccc(NC(=O)c2ccccc2Cl)c(O)c1,1.9%,0.5,4.0%,9.2%,15.8µM*,3.1%[46.1 µM]
Cc1cc(C)n(CC(=O)NNC(=O)C2CC(=O)N(Cc3ccccc3Cl)C2)n1 (configuration not stated),.,.,.,26.0%,.,.
CC(=O)c1ccc(NC(=S)NC(=O)c2c(Cl)c(C)nn2C)cc1,1.1%,0.3,-10.4%,?,?,2.6%
Cc1sc(NC(=O)c2sc3nc4c(C)cccc4cc3c2N)c(C#N)c1C,?,-7.2,115.9%,?,2.82µM*,?
COc1cccc(-c2nc(-c3ccc4c(c3)NC(=O)CO4)cs2)c1,-21.2%,-2.5,20.3%,?,20µM*,-18.4%
Nc1ccc(-n2cc(-c3ccccc3)[nH]c2=S)cc1,.,1.2,.,35.5µM*,.,.
SMILES,KDM4E inh,Coupling enz,GoLoco inh red,Sfp inh,ALDH1A1 block,NPSR antagonist
NC(=S)Nc1ncc(C(F)(F)F)cc1Cl,-5.8%,1.9,11.1%,?,-9.1%,15.0%
COc1cccc(CN2CCN(Cc3ccccc3C(F)(F)F)CC2)c1,.,-2.7,.,56.2µM*,.,.
Cc1ccc(S(=O)(=O)N2CCN(C(=O)N3CCOCC3)C2c2ccc(N(C)C)cc2)cc1 (configuration not stated),-11.1%,1.2,-3.4%,5.9%,0.631µM*,-7.1%[46.1 µM]
CCCOc1ccc(CC(=O)NCCc2ccccc2)cc1OC,.,3.4,.,2.8%,.,.
O=C(Nc1ccccc1Cl)c1ccc2nc(N3CCOCC3)sc2c1,.,-0.4,.,4.6%,.,.
Cc1ccc(NC2=C(NCCO)C(=O)c3ccccc3C2=O)cc1,?,-48.1*,4.1%,-6.8%,22.4µM*,-21.0%
C(=N/n1c2ccccc2c2ccccc21)/c1ccco1,-10.7%,-1.9,46.3%,-3.8%,10µM*,-8.1%[46.1 µM]
CC(=O)Nc1ccc(S(=O)(=O)NCCSCc2ccc(Cl)cc2Cl)cc1,-2.6%,2.2,-9.4%,10.5%,?,-15.1%[46.1 µM]
CCOC(=O)c1sc(NC(=O)CSc2nccc(C)n2)c(C#N)c1C,1.2%,3.7,-12.2%,2.2%,-1.4%,-13.2%[46.1 µM]
CCOC(=O)c1cc(CC)sc1/N=C/c1c(O)ccc2ccccc12,?,-34.5*,-14.1%,-19.2%,?,-1.5%
COC(=O)C(C)Sc1ncnc2c1nnn2-c1ccc(F)cc1 (configuration not stated),-1.0%,-0.2,1.7%,5.9%,4.6%,-13.3%[46.1 µM]
Clc1ccccc1-c1nn2c(Cn3cnc4ccccc43)nnc2s1,2.6%,2.1,-8.8%,44.7µM*,20µM*,-20.9%[46.1 µM]
COC(=O)c1cccc(NC(=O)c2nn(C(C)C)c(=O)c3ccccc23)c1,?,0.6,3.8%,13.8%,-5.2%,-9.0%[46.1 µM]
C[C@@H]1CCC(=O)N(CC[C@H](Oc2ccccc2)c2ccccc2)CC1,.,-0.6,.,5.2%,.,.
CCC(=O)Nc1cccc(-c2nnc(SCC(=O)c3ccccc3)n2C)c1,2.8%,1.8,6.0%,79.4µM*,?,-8.0%[46.1 µM]
CCOc1ccc(NC(=S)Nc2ccc(F)cc2)cc1,.,-1.7,.,-1.4%,.,.
COC(=O)[C@@H]1C[C@@]2(O)[C@H](O)[C@H](O)[C@H](O)C[C@H]2N1Cc1ccc(-c2ccccc2)cc1,8.91µM*!,0.2,4.1%,6.5%,?,17.6%
CN(CC(=O)Nc1ccccc1Cl)C(=O)COC(=O)Cc1ccc(F)cc1,.,.,.,16.5%,.,.
O=C(Nc1ccc(Nc2ccccc2)cc1)C(Cl)(Cl)Cl,1.1%,0.0,2.6%,-24.8%,?,-13.0%
C=CCn1c(SCC(=O)NC2CCCC2)nc2scc(-c3ccco3)c2c1=O,?,0.4,-2.4%,10µM*,7.94µM*,-27.9%[46.1 µM]
